Source: PubChem
The list is not random: actives were taken first. Their share in the collection is about 7.1%.
M1 antag = M1 muscarinic receptor (rat) antagonism; hit rate 3.4% among 64,000; AID 628; P08482; CHO-M1 cells, Fluo-4 calcium, ACh EC80 antagonist mode; stronger effect = lower value; B-score at 10 µM;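 active = calcium fluorescence response, raw or row-and-column corrected B-score, differing from the plate sample mean either way at a set confidence level, mostly lower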
Cav32 inh = inhibitors of human Cav3.2 T-type calcium channel; Cav3.2-expressing cells, Fluo-4 calcium fluorescence FDSS; stronger effect = lower value; B-score at 10 µM; hit rate 4% among 100,000; AID 449739;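 active = single-dose well whose peak fluorescence ratio is a statistical outlier from its plate by either plate-standardised score or position-corrected B-score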
M1 agonist = activates the M1 muscarinic receptor | CHO-M1 cells, Fluo-4 calcium fluorescence, agonist mode; stronger effect = higher value | B-score at 10 µM | hit rate 3% among 64,000 | AID 626;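 active = fluorescence rise, raw or as B-score row- and column-corrected plate score, outside the 99.7% band of its plate's samples, either direction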
PTK2B oligo ant = Pyk2 (human) oligomerization antagonism; Q14289; Q293 cells, Pyk2 FERM NanoBiT luminescence; stronger effect = lower value; z-score (the deposit names both 25 µM and 10 µM); hit rate 0.83% among 99,000; AID 1347419;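 active = Z-score of -3 or lower, scaled per plate to the spread of control and sample wells; inactive = z-score above -3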;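 also: negative z-score means lost luminescence so less FERM oligomerization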
Target sequence (Q14289 whole entry, looked up): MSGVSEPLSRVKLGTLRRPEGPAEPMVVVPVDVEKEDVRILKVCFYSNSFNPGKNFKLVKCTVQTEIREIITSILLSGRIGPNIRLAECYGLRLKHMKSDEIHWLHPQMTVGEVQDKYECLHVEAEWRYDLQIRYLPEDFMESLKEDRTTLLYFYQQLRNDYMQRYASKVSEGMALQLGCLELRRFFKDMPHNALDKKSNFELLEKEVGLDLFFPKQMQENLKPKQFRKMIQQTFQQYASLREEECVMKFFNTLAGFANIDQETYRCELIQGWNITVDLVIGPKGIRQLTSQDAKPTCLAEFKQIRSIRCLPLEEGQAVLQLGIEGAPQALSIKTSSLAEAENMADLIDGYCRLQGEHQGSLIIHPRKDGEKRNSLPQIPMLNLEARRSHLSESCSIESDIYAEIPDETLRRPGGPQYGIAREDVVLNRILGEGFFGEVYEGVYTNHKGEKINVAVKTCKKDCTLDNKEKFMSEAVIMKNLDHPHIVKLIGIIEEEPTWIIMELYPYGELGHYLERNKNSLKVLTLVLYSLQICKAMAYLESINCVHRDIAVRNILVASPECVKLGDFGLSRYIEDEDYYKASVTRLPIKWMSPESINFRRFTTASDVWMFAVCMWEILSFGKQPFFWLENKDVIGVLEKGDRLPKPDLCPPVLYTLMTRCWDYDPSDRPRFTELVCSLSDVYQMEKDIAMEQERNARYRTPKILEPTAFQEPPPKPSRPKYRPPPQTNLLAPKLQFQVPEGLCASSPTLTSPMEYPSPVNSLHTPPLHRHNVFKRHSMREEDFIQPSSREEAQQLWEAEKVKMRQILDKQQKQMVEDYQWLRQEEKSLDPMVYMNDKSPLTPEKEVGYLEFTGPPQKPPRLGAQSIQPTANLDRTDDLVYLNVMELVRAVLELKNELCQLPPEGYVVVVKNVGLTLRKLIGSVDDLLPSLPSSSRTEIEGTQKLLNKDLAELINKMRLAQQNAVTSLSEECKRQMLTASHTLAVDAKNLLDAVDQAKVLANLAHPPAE
The depositor's hits bear a star; / = no result shown.

SMILES	M1 antag	Cav32 inh	M1 agonist	PTK2B oligo ant
N/C(=N\S(=O)(=O)c1cccs1)c1ccccc1	0.2	/	0.81	-0.16
Cc1ccc(OCC(=O)N2CCN(c3nnc(-c4ccc(C)cc4)c4ccccc34)CC2)cc1	/	-7.4*	/	-1.9
COc1cc(/C=C(\C#N)c2ccccn2)ccc1OCc1ccc(Cl)cc1	/	/	/	-0.82
C#C[C@]1(O)CC[C@H]2[C@@H]3CCC4=Cc5oncc5C[C@]4(C)[C@H]3CC[C@@]21C	/	-4.5*	/	/
Cc1cc(C)cc(NS(=O)(=O)c2cnc(Cl)c(Cl)c2)c1	/	-5.6*	/	0.21
O=C1OC(c2ccc(Cl)cc2)/C(=C(/O)c2ccccc2)C1=O (centres undefined)	/	-2.2	/	1.4
COc1ccnc(CSC(N)=Nc2cccc(C(F)(F)F)c2)c1	/	/	/	0.96
COc1ccc(OC)c(N=C2C(=O)Nc3ccccc32)c1	0.34	0.58	-0.46	-0.85
Cc1cc2c(s1)c1cnn(CC(=O)NCCc3ccccc3)c(=O)c1n2C	3.1*	-0.12	0.0053	/
CCOC(=O)c1cccc(Nc2nc(-c3cccnc3)nc3ccccc23)c1	/	/	/	-3.6*
Cc1n[nH]c(C)c1CCOc1ccc(C(C)C)cc1	/	-5.4*	/	-1.8
N=C1/C(=C/c2cccs2)C(=O)N=C2SN=C(SCc3ccccc3)N12	/	-7.7*	/	-1.4
CN(C)c1nc2n(c(=O)n1)C(C#N)CS2 (centres undefined)	3*	-0.13	-0.059	0.59
CCCCN(CCCC)CP(=O)(c1ccccc1)c1ccccc1	/	-5.8*	/	0.59
COC(=O)c1ccc(C(=O)OC)c(NC(=O)c2ocnc2C)c1	0.63	/	1.3	/
CN1/C(=C/C2CC(=O)NC2=O)C(C)(C)c2ccccc21 (centres undefined)	/	0.89	/	0.12
CCn1c2ccccc2c2cc(/C=N/NC(=O)c3cccc(C)c3)ccc21	/	-4.2*	/	-0.46
CCOC(=O)N1CCc2c(sc(NC(=O)c3ccc(Cl)s3)c2C(N)=O)C1	-0.042	-0.24	5.3*	/
COC(=O)C1CN(S(=O)(=O)c2ccc(C)cc2)CCN1S(=O)(=O)c1ccc(C)cc1 (centres undefined)	1.2	-0.36	0.018	-3.7*
C=CCOC(=O)C1=C[C@@H](c2ccc3c(c2)OCO3)C[C@@H](OCc2ccc(CO)cc2)O1	/	-1.4	/	/
CCCc1cc(C(=O)NNC(=S)NCc2ccccc2)cs1	/	-7.3*	/	2.3
CCN(CC)S(=O)(=O)c1cccc(-c2nnc(SCCCC(=O)c3ccccc3)o2)c1	-1.4	-5.3*	-0.56	-1.1
Cc1cccc(/C(N)=N/OC(=O)CCc2ccccc2)c1	/	0.025	/	0.5
Cn1c(CSc2nnc(SCc3ccccc3)s2)nc2ccccc21	-0.27	-4.3*	0.5	-0.13
CCC(=O)OCC(=O)c1c(N)n(Cc2ccccc2)c(=O)n(C)c1=O	0.64	0.36	-0.29	0.71
SMILES	M1 antag	Cav32 inh	M1 agonist	PTK2B oligo ant
CN(C)S(=O)(=O)c1ccc(C(=O)OCn2nnc3ccccc3c2=O)cc1	/	0.14	/	/
Cc1ccc(OCC(=O)Nc2ccc(F)cc2)cc1C	/	-1.5	/	-0.53
Cn1c2ccccc2c(=O)c2c(=O)n(C3CCCCC3)c(-c3cccs3)nc21	/	-4.3*	/	-1.2
CC1CC(C)CN(S(=O)(=O)c2ccc(C(=O)Nc3nnc(-c4cccs4)o3)cc2)C1 (centres undefined)	-0.67	/	0.28	-4.5*
CCOC(=O)Cn1nnnc1CN(CCc1ccccc1)Cc1cc2cc(CC)ccc2[nH]c1=O	/	-4.4*	/	0.15
CCCOC(=O)c1ccc(NC(=O)CCOc2ccccc2)cc1	/	-4*	/	0.13
COc1ccccc1C(=O)NCCn1cc(SCC(=O)Nc2cc(C)on2)c2ccccc21	-0.11	-1.1	0.7	-1.9
Cc1ccc(C(=O)N[C@@H](C)CN2C3=NC[C@H](C)N3C[C@H]2Cc2ccc(O)cc2)cc1Br	/	-0.56	/	/
CCOC(=O)C1CCCN(C(=O)CC(c2ccccc2)c2ccccc2)C1 (centres undefined)	/	-2.5	/	-0.51
COc1ccc(SCC(=O)c2cc(C)c(OC(=S)N(C)C)c(C)c2)cc1	/	-4.5*	/	-0.53
Cc1ccc(-c2cc(C(=O)Nc3nn[nH]n3)c3ccccc3n2)cc1	/	0.0027	/	0.37
O=C(Nc1cccs1)OCCN1CCN(Cc2ccccc2)CCC1=O	/	2	/	/
COc1ccc(Cc2nnc(NC(=O)c3c(-c4ccccc4)noc3C)s2)cc1	-0.15	-5.2*	-0.34	-2.5
CN1c2ccccc2C(O)=C(C(=S)Nc2ccc(Cl)cc2)S1(=O)=O	/	-7.4*	/	-3.2*
COCCNC(=O)C(c1ccco1)N(C(=O)Cn1nnc2ccccc21)c1ccccc1C (centres undefined)	/	0.71	/	-0.08
CCOC(=O)c1ccccc1-c1csc(NS(=O)(=O)c2ccc(Cl)cc2)n1	/	-9.2*	/	-1.4
Cn1nccc1C(=O)OCC(=O)Nc1nc(-c2ccccc2)cs1	-0.42	-3.8*	-0.45	-0.12
CCc1ccc(NC(=O)CSc2nnc(SCC(=O)Nc3ccc(CC)cc3)n2N)cc1	/	-1	/	1.9
O=C(CCC(=O)N(CC(=O)NC1CCCC1)Cc1ccc2c(c1)OCO2)Nc1ccccn1	-0.44	0.55	-0.89	-0.45
O=S(Cc1cc(Oc2ccccc2)nc(-c2ccccc2)n1)c1ccccc1 (centres undefined)	/	-6.6*	/	-2.1
CCCCNC(=O)C1CC(c2c(Cl)cccc2Cl)=NO1 (centres undefined)	/	1.1	/	/
CCC1CCCCN1S(=O)(=O)c1ccc(C(=O)Nc2nnc(-c3cccs3)o2)cc1 (centres undefined)	0.15	-8.5*	-1.4	-2.9
COC(=O)c1ccccc1NC(=O)CSc1nnc(CNS(=O)(=O)c2ccc(C)cc2)n1C	0.026	1.1	2.7	0.39
CCN(CCNC(=O)CN1CCN(Cc2ccc(Cl)cc2)C1=O)c1ccccc1	-0.031	-4*	0.015	0.82
CCOC(=O)c1c(NS(=O)(=O)c2ccc(Br)cc2)sc2c1CCC2	/	-8.5*	/	-0.24
SMILES	M1 antag	Cav32 inh	M1 agonist	PTK2B oligo ant
C/C=C\C=C\C(=O)N1CC2(CC(c3cccc(NC(=O)CC)c3)=NO2)C[C@H]1C(N)=O (some centres undefined)	/	1.4	/	/
CCOC(=O)CCc1c(C)nc2cc(-c3ccccc3OC)[nH]n2c1=O	2.1*	-0.024	-0.053	/
Nc1c(Cl)cc(-c2csc(N3CCCC3c3nc4cc(Cl)c(N5CCCCC5)cc4n3CCCO)n2)cc1Cl (centres undefined)	/	2	/	/
COC(=O)c1ccc(CSc2ccc3nnc(-c4ccccn4)n3n2)o1	0.51	1.8	0.3	/
Cc1ccc([N+](=O)[O-])cc1N=C(c1cccc(Br)c1)N1CCOCC1	/	-4.1*	/	0.05
O=C(c1ccccc1)N1CCN2C(=O)c3ccccc3C12c1ccc(Cl)cc1 (centres undefined)	/	-8.4*	/	-1.5
CCOc1ccc(N2CC(C(=O)Nc3ccc(S(=O)(=O)N4CCOCC4)cc3)CC2=O)cc1 (centres undefined)	-0.2	-0.52	-0.1	1.3
CCOC(=O)NC(=O)/C(C#N)=N\Nc1ccc(Cl)cc1	/	-5.1*	/	2.4
